The panel holds about 83,000 compounds, 20% with a hit somewhere; the sample as a whole holds those more often.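 In brief: 96-well plates, 48 h treatment, single concentration, percent growth endpoint.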 Unmarked numbers belong to inactive results. The source made the active and inactive calls. How the source made its calls: active means growth percent below 10; inactive means the rest.
System: HCT-15 colon
Experiment: NCI-60 one-dose screen, 48 h (100 = growth as untreated, 0 = no growth, -100 = all killed)
Conditions: 10 µM unless noted

Q: `Cc1cn([C@]2(CF)O[C@H](CO)C2C)c(=O)[nH]c1=O` (some centres undefined) was tested. Which growth did it give?
A: 112%

Q: For `CC(Cc1cccc(C(F)(F)F)c1)NCCOC(=O)c1ccccc1` (centres undefined), which growth is on record?
A: 105%

Q: How did the growth turn out when `CCCCN(CCCC)c1ccc(C(=N)c2ccc(N(C)C)cc2)cc1` was run?
A: -58.7% (active)

Q: With `COC(=O)/C=C/C(=O)c1cc(C)cc(C)c1O` as the compound, how does the growth read?
A: 100%

Q: For `O=C1C(Cl)=C(Nc2ccccc2)C(=O)C(Cl)=C1Nc1ccccc1`, which growth is on record?
A: 109%

Q: How did the growth turn out when `CC1(C)Cc2c(Br)c(Br)c(Br)c(OCC(O)CN3CCN(c4ccccn4)CC3)c2O1` (centres undefined) was run?
A: 79.7%

Q: With `Cc1ccc(-c2cn3cc([N+](=O)[O-])ccc3n2)cc1` as the compound, how does the growth read?
A: 80.2%

Q: `CCCOC(=O)c1ccc([N+](=O)[O-])o1` was tested. Which growth did it give?
A: 102%

Q: Which growth does the source give for `CCOC(=O)CSc1nnc(-c2cc3c([nH]c4ccccc43)c(-c3cccc(O)c3)n2)n1-c1ccc(C)cc1` here?
A: 42.7%

Q: For `O=C(NCCNc1nccc(-c2c(-c3cccc(O)c3)nc3sccn23)n1)c1ccc(N2CCOCC2)c(C(F)(F)F)c1`, which growth is on record?
A: 80.1%

Q: Which growth does the source give for `COc1ccc(-c2nn(-c3cccc(Cl)c3)cc2-c2cc(-c3ccc(Br)cc3)[nH]c(=O)c2C#N)cc1` here?
A: 71.1%

Q: `Clc1ccc2c(NCCNc3nc(Cl)nc4ccccc34)ccnc2c1` was tested. Which growth did it give?
A: -67.5% (active)

Q: Which growth does the source give for `COc1ccc2c(c1)/C(=C/c1c(-c3cc(OC)c(OC)c(OC)c3Br)nc3sccn13)C(=O)N2` here?
A: 109%

Q: For `COc1ccccc1N1CCN(CCCOc2ccc(OCCCN3CCN(c4ccccc4OC)CC3)c(C(=O)c3cc(OC)c(OC)c(OC)c3)c2)CC1`, which growth is on record?
A: 140%

Reference: PubChem BioAssay (NCI)
